Source: PubChem BioAssay (NCI)
The panel holds about 83,000 compounds, 20% with a hit somewhere; the sample as a whole holds those more often.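 Treatment: one concentration, 48 hours, 96-well format. Scoring: percent growth, with anything below 10 considered active.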 Activity calls are given as the source filed them.

Columns and labels:
Assay in all cases: NCI-60 one-dose screen, 48 h (100 = growth as untreated, 0 = no growth, -100 = all killed)
Settings in all cases: 10 µM unless noted
DU-145 prostate = test system: DU-145 prostate
K-562 leukemia = test system: K-562 leukemia
MALME-3M melanoma = test system: MALME-3M melanoma
MDA-MB-231 breast = test system: MDA-MB-231 breast
RXF 393 renal = test system: RXF 393 renal
SF-268 CNS = test system: SF-268 CNS
SF-295 CNS = test system: SF-295 CNS
SF-539 CNS = test system: SF-539 CNS
UACC-257 melanoma = test system: UACC-257 melanoma
M14 melanoma = test system: M14 melanoma
HCT-15 colon = test system: HCT-15 colon
HT29 colon = test system: HT29 colon
SNB-75 CNS = test system: SNB-75 CNS
U251 CNS = test system: U251 CNS
PC-3 prostate = test system: PC-3 prostate
SK-MEL-5 melanoma = test system: SK-MEL-5 melanoma
UACC-62 melanoma = test system: UACC-62 melanoma
LOX IMVI melanoma = test system: LOX IMVI melanoma
SK-MEL-28 melanoma = test system: SK-MEL-28 melanoma
SNB-19 CNS = test system: SNB-19 CNS

Measured: growth

C#Cc1ccccc1NC(=O)c1sc2nc3c(cc2c1N)CCCCC3
inactive: DU-145 prostate 104% | K-562 leukemia 90.5% | MALME-3M melanoma 102% | MDA-MB-231 breast 93.5% | RXF 393 renal 113% | SF-268 CNS 104% | SF-295 CNS 113% | SF-539 CNS 101% | UACC-257 melanoma 110% | M14 melanoma 93.9% | HCT-15 colon 97.6% | HT29 colon 81.3% | SNB-75 CNS 90.4% | U251 CNS 99% | PC-3 prostate 97.7% | SK-MEL-5 melanoma 97.2% | UACC-62 melanoma 95.2% | LOX IMVI melanoma 95.8% | SK-MEL-28 melanoma 111%

O=C1CC(c2ccc(O)c(O)c2)Oc2cc(O)c([C@@H]3O[C@H](CO)[C@@H](O)[C@H](O)[C@H]3O)c(O)c21 (some centres undefined)
inactive: DU-145 prostate 105% | K-562 leukemia 96.8% | MALME-3M melanoma 110% | MDA-MB-231 breast 101% | RXF 393 renal 103% | SF-268 CNS 102% | SF-295 CNS 103% | SF-539 CNS 100% | UACC-257 melanoma 106% | M14 melanoma 102% | HCT-15 colon 102% | HT29 colon 103% | SNB-75 CNS 102% | U251 CNS 98.1% | PC-3 prostate 97.3% | SK-MEL-5 melanoma 103% | UACC-62 melanoma 105% | LOX IMVI melanoma 104% | SK-MEL-28 melanoma 107%

CCCn1c2cc(OCc3cn(-c4ccc(Cl)cc4)nn3)ccc2c2ccnc(C)c21
inactive: DU-145 prostate 95.7% | K-562 leukemia 34.9% | MALME-3M melanoma 98.7% | MDA-MB-231 breast 64.6% | RXF 393 renal 73% | SF-268 CNS 95.1% | SF-295 CNS 81.6% | SF-539 CNS 87.3% | UACC-257 melanoma 61% | M14 melanoma 76.4% | HCT-15 colon 67.6% | HT29 colon 30.7% | SNB-75 CNS 92.5% | U251 CNS 47.5% | PC-3 prostate 71.2% | SK-MEL-5 melanoma 70.6% | UACC-62 melanoma 74.9% | LOX IMVI melanoma 65.1% | SK-MEL-28 melanoma 92.3%

COC(=O)/C=C/c1cc(OC)c2c(c1)[C@@H](C(=O)OC)[C@H](c1ccc(OC)c(OC)c1)O2
inactive: DU-145 prostate 14% | K-562 leukemia 10.8% | MALME-3M melanoma 44.3% | MDA-MB-231 breast 53.4% | SF-268 CNS 59.6% | SF-295 CNS 18.4% | UACC-257 melanoma 44.7% | HCT-15 colon 32.2% | HT29 colon 11% | U251 CNS 25.1% | PC-3 prostate 32.9% | UACC-62 melanoma 33.6% | LOX IMVI melanoma 51.1% | SK-MEL-28 melanoma 63.4%
active: RXF 393 renal -12.2% | SF-539 CNS -7.1% | M14 melanoma 2.02% | SNB-75 CNS -3.43% | SK-MEL-5 melanoma 9.73%

CCSc1nc(Cl)c(C#N)c(-c2ccc(F)cc2)n1
inactive: DU-145 prostate 104% | K-562 leukemia 37.7% | MALME-3M melanoma 106% | MDA-MB-231 breast 105% | RXF 393 renal 103% | SF-268 CNS 94.9% | SF-295 CNS 97.7% | SF-539 CNS 92.7% | UACC-257 melanoma 93.8% | M14 melanoma 82.3% | HCT-15 colon 88.1% | HT29 colon 92.6% | SNB-75 CNS 80.3% | U251 CNS 91.6% | PC-3 prostate 98.9% | SK-MEL-5 melanoma 97.1% | UACC-62 melanoma 93.4% | LOX IMVI melanoma 87.1% | SK-MEL-28 melanoma 101%

COc1cccc2c1-c1ccccc1C2=O
inactive: DU-145 prostate 17.7% | MALME-3M melanoma 59.7% | MDA-MB-231 breast 29.6% | SF-268 CNS 48.2% | UACC-257 melanoma 51.5% | HCT-15 colon 33.3% | HT29 colon 17.5% | SNB-75 CNS 18.1% | U251 CNS 17.8% | PC-3 prostate 28.1% | UACC-62 melanoma 33.3% | LOX IMVI melanoma 40.3% | SK-MEL-28 melanoma 47.9%
active: K-562 leukemia 8.78% | RXF 393 renal -2.91% | SF-295 CNS 9.85% | SF-539 CNS -3.06% | M14 melanoma -1.41% | SK-MEL-5 melanoma 9.97%

Cc1ccc(C2=N[C@H]3CCC[C@@H]3N(c3ccccc3)C(C(Cl)Cl)=N2)cc1
inactive: DU-145 prostate 101% | K-562 leukemia 94.9% | MALME-3M melanoma 95% | MDA-MB-231 breast 117% | RXF 393 renal 83.2% | SF-268 CNS 94.6% | SF-295 CNS 91.7% | SF-539 CNS 105% | UACC-257 melanoma 110% | M14 melanoma 91.9% | HCT-15 colon 99% | HT29 colon 89.7% | SNB-75 CNS 77% | U251 CNS 112% | PC-3 prostate 101% | SK-MEL-5 melanoma 104% | UACC-62 melanoma 105% | LOX IMVI melanoma 87.9% | SK-MEL-28 melanoma 101%

COc1cc(C2=NN(c3ccccc3)C(c3cccc(Nc4ccnc5cc(C(F)(F)F)ccc45)c3)C2)cc(OC)c1OC (centres undefined)
inactive: DU-145 prostate 93.6% | K-562 leukemia 68.2% | MALME-3M melanoma 92.1% | MDA-MB-231 breast 85.9% | RXF 393 renal 73.7% | SF-268 CNS 74.3% | SF-295 CNS 64.8% | SF-539 CNS 100% | UACC-257 melanoma 97.3% | M14 melanoma 92.9% | HCT-15 colon 78.1% | HT29 colon 71% | SNB-75 CNS 106% | U251 CNS 95.5% | PC-3 prostate 72.4% | SK-MEL-5 melanoma 89.8% | UACC-62 melanoma 83.5% | LOX IMVI melanoma 81.9% | SK-MEL-28 melanoma 100%

COc1ccc2c(c1)/C(=C1\S/C(=N/c3nnc(C)s3)NC1=O)C(=O)N2Cc1ccc(Cl)cc1
inactive: DU-145 prostate 52.4% | K-562 leukemia 38.3% | MALME-3M melanoma 72.5% | MDA-MB-231 breast 89.5% | RXF 393 renal 75.8% | SF-268 CNS 46% | SF-295 CNS 14.9% | SF-539 CNS 48.7% | UACC-257 melanoma 83.6% | M14 melanoma 45.6% | HCT-15 colon 28% | HT29 colon 54.7% | SNB-75 CNS 71% | U251 CNS 26% | PC-3 prostate 36.6% | SK-MEL-5 melanoma 30.9% | UACC-62 melanoma 32.8% | LOX IMVI melanoma 39.4% | SK-MEL-28 melanoma 49.2%

Cc1cccc(NC(=O)c2sc3nc4c(cc3c2N)CN(Cc2ccccc2)CC4)c1C
inactive: K-562 leukemia 13.1% | MALME-3M melanoma 53.5% | MDA-MB-231 breast 45.2% | RXF 393 renal 16.9% | SF-268 CNS 41.4% | SF-295 CNS 27.6% | SF-539 CNS 19.8% | UACC-257 melanoma 87.9% | HCT-15 colon 29.6% | SNB-75 CNS 13.5% | U251 CNS 25.4% | PC-3 prostate 32.2% | SK-MEL-5 melanoma 39.7% | UACC-62 melanoma 42.8% | LOX IMVI melanoma 44% | SK-MEL-28 melanoma 68.2%
active: DU-145 prostate 0.783% | M14 melanoma 4.27% | HT29 colon 9.33%

CCCCCCC/C=C/[C@H]1O[C@]23C(=O)C[C@@]4(C[C@@H](OC5OC(CO)C(O)C(O)C5O)C[C@@H]4[C@H]2C=C1C)OC3=O (some centres undefined)
active: K-562 leukemia 9.99% | MALME-3M melanoma 7.25% | MDA-MB-231 breast 5.73% | RXF 393 renal -43.7% | SF-539 CNS -14.3% | M14 melanoma -12.2% | HCT-15 colon -5.27% | HT29 colon 0.865% | U251 CNS -2.96% | SK-MEL-5 melanoma 8.74% | LOX IMVI melanoma -67.7% | SK-MEL-28 melanoma -5.61%
inactive: DU-145 prostate 39.8% | SF-268 CNS 48.3% | SF-295 CNS 58.5% | UACC-257 melanoma 29% | SNB-75 CNS 70.6% | PC-3 prostate 21% | UACC-62 melanoma 14.2%

Oc1ccccc1-c1nc2c3ccccc3c3ccccc3c2o1
inactive: DU-145 prostate 104% | K-562 leukemia 88.1% | MALME-3M melanoma 91.9% | MDA-MB-231 breast 81.7% | RXF 393 renal 109% | SF-268 CNS 89.8% | SF-295 CNS 115% | SF-539 CNS 105% | UACC-257 melanoma 101% | M14 melanoma 103% | HCT-15 colon 92.1% | HT29 colon 106% | SNB-75 CNS 89.7% | U251 CNS 82% | PC-3 prostate 77.8% | SK-MEL-5 melanoma 98.6% | UACC-62 melanoma 88.4% | LOX IMVI melanoma 90.6% | SK-MEL-28 melanoma 117%

CC(=O)Nc1c(C(=O)Nc2ccccc2)sc2nc3c(cc12)C(OC(C)=O)CCC3 (centres undefined)
inactive: DU-145 prostate 105% | K-562 leukemia 72.1% | MALME-3M melanoma 89.7% | MDA-MB-231 breast 101% | RXF 393 renal 62.1% | SF-268 CNS 97.5% | SF-295 CNS 32.4% | SF-539 CNS 95.8% | UACC-257 melanoma 64.8% | M14 melanoma 90.3% | HCT-15 colon 99.7% | HT29 colon 104% | SNB-75 CNS 88.2% | U251 CNS 94.8% | PC-3 prostate 89% | SK-MEL-5 melanoma 82.5% | UACC-62 melanoma 59% | LOX IMVI melanoma 92.2% | SK-MEL-28 melanoma 88.9%

COc1ccc(-c2nc(C#N)c(NCC(c3ccc(Cl)cc3)N3CCCCC3)o2)cc1 (centres undefined)
inactive: DU-145 prostate 94% | K-562 leukemia 76.7% | MALME-3M melanoma 91.4% | MDA-MB-231 breast 102% | RXF 393 renal 71.8% | SF-268 CNS 89.7% | SF-295 CNS 96.1% | SF-539 CNS 101% | UACC-257 melanoma 109% | M14 melanoma 92.7% | HCT-15 colon 69.4% | HT29 colon 85.6% | SNB-19 CNS 113% | U251 CNS 96% | PC-3 prostate 75.3% | SK-MEL-5 melanoma 93.2% | UACC-62 melanoma 90.4% | LOX IMVI melanoma 93.8% | SK-MEL-28 melanoma 94.3%

COc1ccc2[nH]c(=O)c(/C=C/C(=O)c3ccccc3OC)cc2c1
active: K-562 leukemia 4.24% | MDA-MB-231 breast 0.317% | RXF 393 renal -7.9% | SF-268 CNS 9.36% | SF-295 CNS 8.29% | SF-539 CNS -10% | HT29 colon 7.17% | SNB-75 CNS -11.5% | U251 CNS 5.14%
inactive: DU-145 prostate 10.8% | MALME-3M melanoma 38.6% | UACC-257 melanoma 37.6% | M14 melanoma 13.8% | HCT-15 colon 11.3% | PC-3 prostate 22.1% | SK-MEL-5 melanoma 25.2% | UACC-62 melanoma 25.7% | LOX IMVI melanoma 10.2% | SK-MEL-28 melanoma 50.5%

O=C(CCc1nnco1)c1nc2ccc([N+](=O)[O-])cc2[nH]1
inactive: DU-145 prostate 107% | K-562 leukemia 113% | MALME-3M melanoma 105% | MDA-MB-231 breast 90.5% | RXF 393 renal 117% | SF-268 CNS 102% | SF-295 CNS 102% | SF-539 CNS 104% | UACC-257 melanoma 112% | M14 melanoma 103% | HCT-15 colon 105% | HT29 colon 103% | SNB-75 CNS 104% | U251 CNS 107% | PC-3 prostate 96.1% | SK-MEL-5 melanoma 109% | UACC-62 melanoma 96.7% | LOX IMVI melanoma 93.2% | SK-MEL-28 melanoma 111%
